Source: PubChem BioAssay AID1159580 (chemical genetic matrix, 2015)
In all, about 5,500 compounds went through this assay and about 2,000 (36%) were called active. Not shown: some 18% with an inconclusive outcome. Rule as the data show it: active = normalized growth mostly below about 0.91 (no sharp cut-off); inconclusive = no clear call, values can overlap the other calls; inactive = mostly above about 0.92. Some of the results follow.

Assay: chemical genetic growth profiling, strain panel (AID 1159580);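 also: tested at 20 µM; growth read once vehicle control cultures reached saturation at 30 °C; 1 = growth at the plate median or of vehicle wells; lower values mean less growth of the strain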
Settings: growth OD

Measured: normalized growth

CCOC(=O)C1CCN(C(=S)Nc2ccccc2C(F)(F)F)CC1
inactive: S. cerevisiae deletion strains, locus YAL013W, strain DEP1, stronger effect = lower value 1 | S. cerevisiae deletion strains, locus YBR229C, strain ROT2, stronger effect = lower value 1 | S. cerevisiae deletion strains, locus YCL061C, strain MRC1, stronger effect = lower value 1.02 | S. cerevisiae deletion strains, locus YDL101C, strain DUN1, stronger effect = lower value 1.01 | S. cerevisiae deletion strains, locus YDR150W, strain NUM1, stronger effect = lower value 0.994 | S. cerevisiae deletion strains, locus YEL061C, strain CIN8, stronger effect = lower value 0.998 | S. cerevisiae deletion strains, locus YGR078C, strain PAC10, stronger effect = lower value 1.01 | S. cerevisiae deletion strains, locus YHR030C, strain SLT2, stronger effect = lower value 0.99 | S. cerevisiae deletion strains, locus YHR087W, strain rtc3, stronger effect = lower value 1.02 | S. cerevisiae deletion strains, locus YJR043C, strain POL32, stronger effect = lower value 1 | S. cerevisiae deletion strains, locus YJR075W, strain HOC1, stronger effect = lower value 0.982 | S. cerevisiae deletion strains, locus YKL190W, strain CNB1, stronger effect = lower value 0.994 | S. cerevisiae deletion strains, locus YLR039C, strain RIC1, stronger effect = lower value 0.866 | S. cerevisiae deletion strains, locus YLR058C, strain SHM2 (second series), stronger effect = lower value 0.996 | S. cerevisiae deletion strains, locus YLR085C, strain ARP6, stronger effect = lower value 0.983 | S. cerevisiae deletion strains, locus YLR262C, strain YPT6, stronger effect = lower value 0.868 | S. cerevisiae deletion strains, locus YML094W, strain GIM5, stronger effect = lower value 1.08 | S. cerevisiae deletion strains, locus YMR219W, strain ESC1, stronger effect = lower value 1 | S. cerevisiae deletion strains, locus YMR263W, strain SAP30, stronger effect = lower value 1.01 | S. cerevisiae deletion strains, locus YMR307W, strain GAS1, stronger effect = lower value 0.913 | S. cerevisiae deletion strains, locus YNL153C, strain GIM3, stronger effect = lower value 1.01 | S. cerevisiae deletion strains, locus YNL298W, strain CLA4 (second series), stronger effect = lower value 0.973 | S. cerevisiae deletion strains, locus YNL322C, strain KRE1, stronger effect = lower value 1.01 | S. cerevisiae deletion strains, locus YNR030W, strain Alg12, stronger effect = lower value 0.978 | S. cerevisiae deletion strains, locus YOL006C, strain TOP1, stronger effect = lower value 1.04 | S. cerevisiae deletion strains, locus YPL055C, strain LGE1, stronger effect = lower value 1.03 | S. cerevisiae deletion strains, locus YPL241C, strain CIN2, stronger effect = lower value 1.01 | S. cerevisiae deletion strains, locus YPR135W, strain CTF4, stronger effect = lower value 0.982 | S. cerevisiae strains, strain wild type, stronger effect = lower value 1.01
